# Screens as filed in PubChem.
# A selection: hits, their analogues and other compounds. The true share with any hit is near 1.6%.
# KCNQ2 pot = KCNQ2 (rat) channel potentiation. 310,000 tested, 0.54% active. CHO-K1 KCNQ2, FluxOR thallium flux fluorescence; hits give high values. O88943. B-score at 10 µM;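 active = fluorescence ratio B-score at least 3 SD of library B-scores, with initial fluorescence B-score within 3 of them, cut at about 5.3 in these data; same plate scores as AID 2156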;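 also: B-score of peak minus minimum over baseline fluorescence ratio after K+ and Tl+ stimulus; positive B-score means potentiation of KCNQ2 with more thallium influx and brighter signal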
# Target sequence (O88943 whole entry, looked up): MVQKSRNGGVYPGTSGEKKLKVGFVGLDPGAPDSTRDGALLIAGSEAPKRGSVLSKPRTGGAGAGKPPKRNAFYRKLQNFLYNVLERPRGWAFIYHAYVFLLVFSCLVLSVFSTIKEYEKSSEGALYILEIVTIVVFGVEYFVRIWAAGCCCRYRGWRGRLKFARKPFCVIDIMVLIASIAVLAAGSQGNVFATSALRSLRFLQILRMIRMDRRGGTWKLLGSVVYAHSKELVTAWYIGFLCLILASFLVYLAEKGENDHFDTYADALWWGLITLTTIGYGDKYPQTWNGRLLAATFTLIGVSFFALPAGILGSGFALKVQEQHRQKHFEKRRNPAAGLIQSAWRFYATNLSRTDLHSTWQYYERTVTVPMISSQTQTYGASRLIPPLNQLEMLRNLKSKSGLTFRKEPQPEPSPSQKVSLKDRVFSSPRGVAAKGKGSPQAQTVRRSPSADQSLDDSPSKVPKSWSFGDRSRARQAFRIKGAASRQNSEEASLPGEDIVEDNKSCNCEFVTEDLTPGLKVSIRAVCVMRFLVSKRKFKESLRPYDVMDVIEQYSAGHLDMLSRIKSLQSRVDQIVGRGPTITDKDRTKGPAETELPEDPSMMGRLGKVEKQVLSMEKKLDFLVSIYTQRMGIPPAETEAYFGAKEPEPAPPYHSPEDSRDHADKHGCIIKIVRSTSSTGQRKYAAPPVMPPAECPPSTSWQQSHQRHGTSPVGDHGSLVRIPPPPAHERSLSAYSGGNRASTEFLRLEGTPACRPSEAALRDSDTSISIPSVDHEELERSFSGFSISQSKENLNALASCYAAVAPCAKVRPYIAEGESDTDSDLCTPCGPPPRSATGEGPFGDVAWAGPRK
# KCNQ2 inh = blocks the rat KCNQ2 potassium channel; O88943; CHO-K1 KCNQ2, FluxOR thallium flux, 20 min; hits give low values; B-score at 10 µM; 310,000 tested, 1.1% active; AID 2156;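 active = fluorescence ratio B-score at most minus 3 library SDs, with starting brightness B-score within 2 library SDs, cut at about -5.5 in these data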
# * marks the source's active call; other numbers are inactive results; i = inactive; x = not tested or not shown.
SMILES,KCNQ2 pot,KCNQ2 inh
O=C(CSc1nnc(C2CCCCC2)o1)Nc1ccccc1Cl,x,i
CCC(C)c1ccccc1NC(=O)COC(=O)C1=COCCO1 (stereo not drawn),1.5,i
COc1ccc(/C=C/C(=O)N2CCCc3ccccc32)c(OC)c1,x,i
COc1ccc(OC)c(C2=Nn3c(nnc3-c3cc(C)[nH]n3)SC2)c1,x,i
CNC(=O)N(O)C1N(/N=C/c2ccc(SC)cc2)C(=S)SC1(C)C (stereo not drawn),x,i
COc1cc(NC(=S)NCCc2ccccc2)c(OC)cc1NC(=O)C(C)C,-5.8,-5.8*
Cc1cc(OC(C)C(=O)NCC2CCCO2)cc(C)c1Cl (stereo not drawn),1.2,i
COc1cccc(C(=O)NC(C)c2ccc(-c3ccccc3)cc2)c1OC (stereo not drawn),-6,-6*
CCCCCCc1cc2cc(S(=O)(=O)c3ccc(Cl)cc3)c(=O)oc2cc1O,1.2,i
O=c1c2c(-c3cccs3)csc2ncn1/N=C/c1ccc(OC(F)F)cc1,-7.4,-7.4*
CC(=O)c1cccc(NC(=O)C(OC(=O)c2ccccc2NS(=O)(=O)c2cccs2)c2ccccc2)c1 (stereo not drawn),x,i
Cc1sc2nc(CSc3ccccc3)nc(N3CCOCC3)c2c1C,-5.9,-5.9*
CC(=N\NC(=O)c1ccc([N+](=O)[O-])cc1)/C(=N/O)C(=O)Nc1ccccc1,-5.8,-5.8*
Cc1ccc(-c2nnn(CC(=O)N(CCN3CCOCC3)C(C(=O)NC(C)(C)C)c3ccco3)n2)cc1 (stereo not drawn),x,i
Cc1ccc(NCc2nnc(SCC(=O)N3c4ccccc4Sc4ccccc43)o2)c(C)c1,x,i
O=C(NCC(=O)N(Cc1ccccc1)C(C(=O)NCC1CCCO1)c1ccccc1)c1cccs1 (stereo not drawn),-5.6,-5.6*
CC1CN(Cc2cc(=O)oc3cc(O)ccc23)CC(C)O1 (stereo not drawn),0.66,i
Cc1ccc2c(c1)N(C(=O)CCC(=O)NCc1ccccc1)CC(C)O2 (stereo not drawn),x,i
CN(CC(=O)NC(c1ccccc1)c1ccccc1)Cc1nc2ccccc2c(=O)[nH]1,-6.6,-6.6*
NC(=O)c1c(/N=C/c2cccnc2)sc2c1CCCC2,1.3,i
Cc1ccc(NC(=O)C2CC(O)CN2C(=O)OCc2ccccc2)c(C)c1 (stereo not drawn),x,i
CN1C2C(Br)CCCCN2c2ccc(F)cc2S1(=O)=O (stereo not drawn),0.51,i
Clc1ccc(CSc2snnc2-c2ccccc2)cc1,x,i
CCOC(=O)c1c(-c2cccs2)csc1NC(=O)CC(C)C,x,i
CCOC(=O)c1cncc(C(=O)O)c1,x,i
SMILES,KCNQ2 pot,KCNQ2 inh
O=C(CCCn1cc([N+](=O)[O-])cn1)Nc1ccc2c(c1)OCO2,x,i
COC(=O)C1=C(C)N(c2cccc(C)c2)C(=O)/C1=C\c1cccs1,-6.7,-6.7*
C=C(C)[C@@H]1CC=C(CN2CCN(Cc3ccccc3)CC2)CC1,0.8,i
CCOC(=O)C1CCN(C(=O)c2ccc3c(=O)n4nc(Nc5cc(C)ccc5C)sc4nc3c2)CC1,-5.8,-5.8*
C=CCc1cc(Cl)ccc1OCCCNC(C)C,0.39,i
Cc1cc(C)c2nc(N3CCCC(C(=O)NCCCN4CCOCC4)C3)sc2c1 (stereo not drawn),x,i
COc1ccc(-c2cn(Cc3ccc(C(=O)c4ccccc4)cc3)nn2)cc1,0.62,i
CC(=O)Nc1cc(C(F)(F)F)ccc1N1CCOCC1,0.43,i
CC(NC(=O)Nc1ccc(Cl)cc1)C1CCCO1 (stereo not drawn),x,i
CC1(C)CC(=O)C(=Cc2cn(CCC#N)nc2-c2ccc(F)cc2)C(=O)C1,6.5*,i
O=C1C(Cl)=C(NCCN2CCCCC2)C(=O)c2ccccc21,-5.8,-5.8*
CCOc1ccc(C(=O)N2CCCC2)cc1,0.53,i
COc1cc(CNCCN2CCOCC2)ccc1OCc1ccc(Cl)cc1Cl,x,i
COc1ccc(-n2cc(-c3ccccc3)c3c(NN4CCOCC4)ncnc32)cc1,-5.6,-5.6*
COc1ccc(-c2cc(N)n(S(=O)(=O)c3c(F)c(F)c(F)c(F)c3F)n2)cc1OC,-8.8,-8.8*
O=S(=O)(O)c1nc2ccccc2n1Cc1cccc2ccccc12,x,i
CN1C(C(=O)NCc2ccco2)CC2Cn3c(nc4cc(Cl)c(Cl)cc43)C21 (stereo not drawn),0.19,i
Cc1cc(Cl)ccc1OC(C)C(=O)N1CCCN(C(=O)C(C)Oc2ccc(Cl)cc2C)CC1 (stereo not drawn),-6.2,-6.2*
COc1cccc(N=C(N)N)c1,x,i
CC(=O)Nc1ccc(N(C(=O)c2ccco2)C(C(=O)NC2CCCCC2)c2ccccc2)cc1 (stereo not drawn),x,i
CCCCCCNCc1c(F)cccc1Cl,x,i
CCOc1ccc(C(=O)N2CCN(c3cccc(C)c3C)CC2)cc1,-5.8,-5.8*
CCCCCC(=O)NC(=S)Nc1ccc2oc(=O)ccc2c1,1.3,i
Cc1cc(Sc2ncnc(N)c2[N+](=O)[O-])ncn1,-5.9,-5.9*
CCCCOc1ccc(Cc2n[nH]c(=S)n2N)cc1,x,i
SMILES,KCNQ2 pot,KCNQ2 inh
CC(=O)c1ccc(-c2cccc(-c3nc4ccccn4c3NC3CCCCC3)c2)cc1,-5.8,-5.8*
Cn1c(CSc2ncccn2)nnc1SCC(=O)N1CCCCCC1,0.82,i
O=C(COc1ccccc1C(=O)c1cnn(-c2ccccc2)c1)Nc1ccccc1,x,i
CCN1C(=O)/C(=c2\sc3nc(=O)c(Cc4ccccc4)nn3c2=O)c2ccccc21,1,i
CCOC(=O)N1CCN(C(=O)c2cc(Cl)c(Cl)cc2C(=O)O)CC1,x,i
Cc1c(CCOC(=O)CC23CC4CC(CC(C4)C2)C3)sc[n+]1Cc1ccccc1,-5.6,-5.6*
CC(C(=O)OCC(=O)c1cccc([N+](=O)[O-])c1)N1C(=O)C2C3C=CC(C3)C2C1=O (stereo not drawn),0.12,i
CCCCOc1ccc(C(=O)N/C(=C\c2cccc([N+](=O)[O-])c2)C(=O)OC(C)C)cc1,-6,-6*
Nn1c(SCC(=O)NNC(=O)c2ccccc2)nnc1-c1ccccc1F,x,i
Cc1cccc(C)c1OCc1nc2ccccc2[nH]1,-5.7,-5.7*
COc1ccc(-c2nc3cccc(C)n3c2NCc2ccco2)cc1OC,-6,-6*
O=C1c2ccccc2OC2(C=Cc3ccccc3O2)N1Cc1ccccc1 (stereo not drawn),-8.3,-8.3*
COc1ccc(OCCN(C)Cc2ccccc2)cc1,x,i
